Data taken from PubChem BioAssay (NCI).
This is part of a sample that, as a whole, favours compounds with a hit. Of some 83,000 tested, about 20% had one in any assay.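 Single-dose data. Exposure time 48 hours. Values below 10 considered active.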 Unmarked numbers belong to inactive results. Calls of active or inactive are those of the source.

Tests used:
Assay in all cases: NCI-60 one-dose screen, 48 h (100 = growth as untreated, 0 = no growth, -100 = all killed)
NCI-H23 lung = conditions: 10 µM unless noted
NCI-H226 lung = conditions: 10 µM unless noted
NCI-H322M lung = conditions: 10 µM unless noted
NCI-H460 lung = conditions: 10 µM unless noted
HOP-92 NSCLC = conditions: 10 µM
NCI-H522 lung = conditions: 10 µM
A549/ATCC NSCLC = conditions: 10 µM unless noted
786-0 renal = conditions: 10 µM unless noted
DU-145 prostate = conditions: 10 µM unless noted
MALME-3M melanoma = conditions: 10 µM unless noted
MDA-MB-231 breast = conditions: 10 µM unless noted
RXF 393 renal = conditions: 10 µM unless noted
SF-268 CNS = conditions: 10 µM unless noted
SF-295 CNS = conditions: 10 µM unless noted
SF-539 CNS = conditions: 10 µM unless noted
UACC-257 melanoma = conditions: 10 µM unless noted
M14 melanoma = conditions: 10 µM unless noted
COLO 205 colon = conditions: 10 µM unless noted
K-562 leukemia = conditions: 10 µM unless noted

SMILES	growth (NCI-H23 lung)	growth (NCI-H226 lung)	growth (NCI-H322M lung)	growth (NCI-H460 lung)	growth (HOP-92 NSCLC)	growth (NCI-H522 lung)	growth (A549/ATCC NSCLC)	growth (786-0 renal)	growth (DU-145 prostate)	growth (MALME-3M melanoma)	growth (MDA-MB-231 breast)	growth (RXF 393 renal)	growth (SF-268 CNS)	growth (SF-295 CNS)	growth (SF-539 CNS)	growth (UACC-257 melanoma)	growth (M14 melanoma)	growth (COLO 205 colon)	growth (K-562 leukemia)
O=C1c2ccccc2CCc2ccccc21	100%	100%	92.7%	108%	78.7%	86.4%	98.5%	109%	104%	98%	96.8%	101%	96.5%	76.8%	107%	103%	96.2%	–	–
Nc1cc(N)c2nc(NCCc3ccc(Cl)c(Cl)c3)cnc2c1	63.8%	61.4%	-3.74% (active)	71.9%	–	17.3%	71.1%	37.5%	101%	–	-23.5% (active)	51.1%	30.8%	89.4%	89.6%	90.4%	–	5.65% (active)	-23.1% (active)
CCOP1(=O)CC(C)=C(Cl)C(P(=O)(O)O)C1 (stereo not given)	93.3%	99.9%	108%	114%	89.1%	89.7%	94.8%	–	109%	95.1%	100%	96%	109%	109%	105%	87.3%	–	110%	101%
COc1cc(/C=C/C(=O)c2ccc(F)cc2)ccc1OCCCCOc1cc2c(cc1OC)C(=O)N1CCCC1C=N2 (stereo not given)	-33.9% (active)	-8.87% (active)	88.1%	-49.5% (active)	-43.9% (active)	-61.1% (active)	45.9%	–	-72.1% (active)	-6.3% (active)	-15% (active)	-71.6% (active)	-12.4% (active)	-29.1% (active)	-61.9% (active)	2.17% (active)	–	-45.2% (active)	-23.9% (active)
CC(=O)Nc1nc(C)c(C(=O)N/N=C/c2cccs2)s1	103%	86.9%	111%	102%	–	94.8%	101%	94.3%	115%	117%	89.3%	113%	97%	96.2%	99.3%	109%	95.7%	101%	108%
CCCCCc1ccnc(CC(=O)c2ccc(OC)cc2)c1	93.8%	88.6%	104%	95.2%	69.5%	66.6%	–	98.9%	105%	90.3%	98%	106%	98.7%	97.4%	97.2%	90.9%	99.2%	87.3%	68.1%
CCCCn1c(Cc2ccc(OC)cc2)nc2cc(OC)c(OC)cc2c1=O	62.1%	68.1%	101%	99.2%	61.9%	87%	19.7%	–	103%	112%	73.9%	–	86.1%	–	103%	-56.6% (active)	119%	107%	48.6%
C=C(C)[C@@H]1CC[C@]2(COC(=O)c3ccccc3C(=O)O)CC[C@]3(C)[C@H](CC[C@@H]4[C@@]5(C)CCCNC(C)(C)[C@@H]5CC[C@]43C)[C@@H]12	80.7%	66.3%	93.3%	55.9%	86.1%	78.3%	61.4%	84.4%	65.9%	68.2%	94.3%	–	73.2%	66.6%	75.7%	81.7%	61.7%	–	–
CC1(C)NCCC[C@]2(C)[C@H]3CC=C4[C@@H]5C[C@](C)(COC(=O)c6ccccc6C(=O)O)CC[C@]5(C)CC[C@@]4(C)[C@]3(C)CC[C@@H]12	66.9%	86.5%	91%	29.7%	–	79%	56.7%	65.2%	79.3%	66.3%	84%	–	60.7%	60.3%	66.6%	67.8%	69.3%	–	–
